# Experimental data as given in PubChem BioAssay.
# “And” between values parts separate entries of the source, which are not always exact repeats. Equal values may be shown once. The source made the active and inactive calls. Unless noted, how the calls were made is not given here.
# How the values were obtained:
# [1] = compounds altering circadian rhythm period length – cell-based, LOPAC library, luminescence reporter (AID 2774); settings: circadian reporter cells, at 7 µM, actives lie on both sides;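 further: values are relative to mean of DMSO wells on each plate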
# [2] = test system: Aerobactin synthetase IucA (Klebsiella pneumoniae); assay: inhibition of K. pneumoniae IucA enzyme – biochemical, Tocris library, absorbance (AID 1345561); settings: purified IucA enzyme assay, absorbance (OD) read-out; stronger effect = lower value;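 tested at 8 µM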;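 further: 100% = enzyme without compound and 0% = no enzyme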
# [3] = viability loss with induced miR-34 in A549 – imaging, A549 dox-inducible miR-34, nuclei and caspase counts, primary screen (AID 1347080;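 active means compounds whose cell count with miR-34 switched on is under 0.7 times the count with it off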); settings: A549 miR-34 inducible, Hoechst nuclei count, 48 h
# [4] = galactose survival enhancers in mitochondrial complex I cybrids – cell-based, galactose medium, ATP luminescence, primary screen (AID 1645843;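 active means z-score of at least 1.8 in each of two replicates, scored against plate mean and spread of sample wells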;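 further: positive z means more ATP and so rescue of galactose-driven cybrid death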); settings: complex I mutant cybrid cells, 72 h, stronger effect = higher value
# [5] = MELAS cybrid and Rieske KO viability enhancers – cell-based, MELAS cybrids, Rieske KO mouse fibroblasts, CellTiter-Glo, primary screen (AID 1508586;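 active means mean z-score across replicates of 1.96 or higher in either the MELAS or the Rieske mutant cell line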;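 further: z relative to plate mean and SD of compound and empty wells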); settings: low glucose
# [6] = stronger effect = lower value, cell number ratio, induced over uninduced
# [7] = measured here: relative caspase fold change +Dox/-Dox
# [8] = measured here: total cells with miR-34 induction, stronger effect = lower value
# [9] = measured here: total cells without miR-34 induction
SMILES,period change [1],remaining activity [2],"fold change [3, 6]","fold change [3, 7]","cell count [3, 8]","cell count [3, 9]",z-score [4],"z-score ([5]; MELAS cybrid survival, CellTiter-Glo 48 h, stronger effect = higher value)","z-score ([5]; Rieske KO mouse fibroblast survival, CellTiter-Glo 72 h)",fold change ([3]; stronger effect = lower value)
CN1C2CCC1CC(OC(c1ccccc1)c1ccc(Cl)cc1)C2 (configuration not stated),0.035 h (inactive),92.9% (inactive),0.909 (inactive),1.16,4530,4990,-1.1 (inactive),–,–,–
Cc1nc(N)sc1CCN,–,88.4% (inactive),0.919 (inactive),1.01,8020,8730,0.195 (inactive),–,–,–
CCCCC1(C2CCCC2)Cc2cc(OCCCC(=O)O)c(Cl)c(Cl)c2C1=O (configuration not stated),–,98.2% (inactive),0.969 (inactive),0.91,7490,7730,3.13 (active),–,–,–
Cc1cccc(C(C)c2cnc[nH]2)c1C (configuration not stated),–,123% (inactive),–,–,–,–,-0.255 (inactive),0.00954 (inactive) and -0.104 (inactive) and -0.218 (inactive),0.0551 and -0.0823 and -0.0306,–
S=C=Nc1cccc(C2(N3CCCCC3)CCCCC2)c1,0.05 h (inactive),122% (inactive),0.942 (inactive),0.732,9100,9670,0.62 (inactive),–,–,–
c1ccc(CCCCN2CCC(c3ccccc3)CC2)cc1,–,90.6% (inactive),0.976 (inactive),1.02,8670,8890,0.375 (inactive),–,–,–
C=CCN1C[C@H](C)N([C@H](c2ccc(C(=O)N(CC)CC)cc2)c2cccc(O)c2)C[C@H]1C,–,99.4% (inactive),0.929 (inactive),0.728,8160,8780,-0.17 (inactive),–,–,–
OC(Cc1ccncc1)C(Cl)(Cl)Cl (configuration not stated),–,118% (inactive),0.921 (inactive),0.736,9270,10100,-0.53 (inactive),–,–,–
c1ccc(CC(c2ccccc2)N2CCCCC2)cc1 (configuration not stated),–,103% (inactive),–,0.814,9440,9860,-0.99 (inactive),–,–,0.958 (inactive)
O=C1CSC(c2ccccc2Cl)c2cc(Cl)ccc2N1 (configuration not stated),–,115% (inactive),–,1.12 and 0.874,2450 and 7360,2880 and 8400,-0.095 (inactive),–,–,0.848 (inactive) and 0.875 (inactive)
Oc1ccc2c3c1O[C@H]1c4c(c5ccccc5n4Cc4ccccc4)C[C@@]4(O)C(C2)N(CC2CC2)CC[C@]314,–,94.5% (inactive),–,1.27,2600,2780,-1.2 (inactive),–,–,0.935 (inactive)
CCCOc1ccc2[nH]cc(C3=CCNCC3)c2n1,–,119% (inactive),0.982 (inactive),0.876,9040,9210,-0.37 (inactive),–,–,–
CCN1C[C@]2(COC(=O)c3ccccc3N3C(=O)C[C@H](C)C3=O)CC[C@H](OC)[C@]34C2[C@H](OC)[C@](O)([C@H]13)[C@@]1(O)C[C@H](OC)[C@H]2C[C@@H]4[C@@H]1[C@H]2OC,–,128% (inactive),0.94 (inactive),0.834,8220,8740,-0.21 (inactive),–,–,–
C=C(C)[C@@H]1CCC(C)=C[C@H]1c1c(OC)cc(C)cc1OC,–,106% (inactive),0.943 (inactive) and 0.926 (inactive),0.715 and 0.958,5230 and 8980,5540 and 9700,-0.105 (inactive),–,–,–
CC(=O)[C@H]1CC[C@H]2[C@@H]3CCC4C[C@](C)(O)CC[C@]4(C)[C@H]3CC[C@]12C (some centres not stated),–,103% (inactive),–,1.5,8730,9490,-0.285 (inactive),–,–,0.92 (inactive)
Cc1o[nH]c(=O)c1C[C@H](N)C(=O)O,–,106% (inactive),1.04 (inactive),0.71,9160,8800,0.59 (inactive),–,–,–
O=C1Nc2cc(Cl)c(Cl)cc2N2CCNCC12 (configuration not stated),–,125% (inactive),0.949 (inactive),0.693,8510,8970,-0.265 (inactive),–,–,–
O=C1Nc2ccccc2C2(CCN(CCc3ccc(C(F)(F)F)cc3)CC2)O1,–,102% (inactive),1.06 (inactive),0.675,4790,4500,-0.66 (inactive),–,–,–
C[C@H](N)Cn1ccc2cc(F)c(Cl)cc21,–,103% (inactive),0.874 (inactive),1.05,7990,9140,-0.575 (inactive),–,–,–
O=C1/C(=C/c2ccccc2)C[C@@]2(O)C3Cc4ccc(O)c5c4[C@@]2(CCN3CC2CC2)[C@H]1O5,–,97.5% (inactive),–,0.83,919,833,-1.12 (inactive),–,–,1.1 (inactive)
OC12C3C4CC5C6C4C1C6C(C53)N2CCc1cccc(F)c1 (configuration not stated),–,98.4% (inactive),0.838 (inactive),1.86,7940,9480,0.295 (inactive),–,–,–
Ic1cncc(OC[C@@H]2CCN2)c1,–,118% (inactive),0.934 (inactive),0.549,9660,10300,-0.135 (inactive),–,–,–
